Drawing on PMC5700166, this text covers binding signal for 40 sequences.

The target of the first test is T1, GST-Dm-Relish (Drosophila melanogaster, UniProt Q94527 99-473).
T1 sequence: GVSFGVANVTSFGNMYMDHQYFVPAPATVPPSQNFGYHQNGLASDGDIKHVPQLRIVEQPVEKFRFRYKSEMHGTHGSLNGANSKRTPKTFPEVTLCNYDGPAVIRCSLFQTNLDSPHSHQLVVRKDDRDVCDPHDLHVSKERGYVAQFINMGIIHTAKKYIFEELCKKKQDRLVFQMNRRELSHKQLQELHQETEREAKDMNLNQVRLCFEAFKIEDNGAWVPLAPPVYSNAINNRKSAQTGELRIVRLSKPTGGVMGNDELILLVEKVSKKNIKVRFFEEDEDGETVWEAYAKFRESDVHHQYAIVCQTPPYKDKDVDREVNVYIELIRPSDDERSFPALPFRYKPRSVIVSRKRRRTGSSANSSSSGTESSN
In words: protein-binding microarray (PBM); PBM: ~300 nM protein, 6 mM HEPES pH 7.8, 80 mM KCl, 0.5 mM EDTA, 0.5 mM EGTA, 6% glycerol, 35 ng/ul poly-dIdC, 1% milk, 1 h, room temperature; Ap Aiptasia and Nv Nematostella (sea anemones) / Co Capsaspora / Aq Amphimedon (sponge) / Dm Drosophila / Hu human; RHD is the Rel homology domain; high values mean tight binding. As to conditions: dsDNA, one strand shown.
“CCGATTAACATCAGGAATATACCTGATGTTAATCGGGTCTTGATTCGCTTGACGCTGCTG” gave a binding signal of 1.86 z-score. Still for that read-out and setting: next, “CCGATTAACATCAAGGACTTTCCTGATGTTAATCGGGTCTTGATTCGCTTGACGCTGCTG”: 3.11 z-score; “CCGATTAACATCACATTGGGAAATGATGTTAATCGGGTCTTGATTCGCTTGACGCTGCTG”: 1.18 z-score; “CCGATTAACATCAATTGGGAAATTGATGTTAATCGGGTCTTGATTCGCTTGACGCTGCTG”: 1.48 z-score. Same read-out and setting: the result for “CCGATTAACATCAAGGAAAAACCTGATGTTAATCGGGTCTTGATTCGCTTGACGCTGCTG” reads 2.61 z-score.

For the sequence “CCGATTAACATCAGGAAAAGTCCTGATGTTAATCGGGTCTTGATTCGCTTGACGCTGCTG”, the binding signal amounted to 2.98 z-score.

In turn, “CCGATTAACATCACAAATGGGAATGATGTTAATCGGGTCTTGATTCGCTTGACGCTGCTG” showed a binding signal of 1.56 z-score.

As to “CCGATTAACATCATTTCCCAAAATGATGTTAATCGGGTCTTGATTCGCTTGACGCTGCTG”, the binding signal turned out to be 1.36 z-score. On to “CCGATTAACATCAAGGTATTTCCTGATGTTAATCGGGTCTTGATTCGCTTGACGCTGCTG”, for which the binding signal worked out at 3.08 z-score. The same measure, in the same setting: the result for “CCGATTAACATCAGGAATTTACCTGATGTTAATCGGGTCTTGATTCGCTTGACGCTGCTG” reads 4.54 z-score; that for “CCGATTAACATCAGGGCAGTACCTGATGTTAATCGGGTCTTGATTCGCTTGACGCTGCTG”, 1.84 z-score; that for “CCGATTAACATCAGGAAAAAACCTGATGTTAATCGGGTCTTGATTCGCTTGACGCTGCTG”, 3.66 z-score. With “CCGATTAACATCAGGTAATTTACTGATGTTAATCGGGTCTTGATTCGCTTGACGCTGCTG”, the binding signal turned out to be 5.32 z-score. Still for that read-out and setting: the result for “CCGATTAACATCAGGAATGTACCTGATGTTAATCGGGTCTTGATTCGCTTGACGCTGCTG” reads 4.93 z-score; that for “CCGATTAACATCAGGAAATTTCCTGATGTTAATCGGGTCTTGATTCGCTTGACGCTGCTG”, 1.75 z-score; that for “CCGATTAACATCAAAAAATTCCGTGATGTTAATCGGGTCTTGATTCGCTTGACGCTGCTG”, 2.44 z-score. On the same count and under the same terms, the result for “CCGATTAACATCACCCATGGGAATGATGTTAATCGGGTCTTGATTCGCTTGACGCTGCTG” reads 1.03 z-score; that for “CCGATTAACATCAGAAATTACCATGATGTTAATCGGGTCTTGATTCGCTTGACGCTGCTG”, 2.33 z-score.

Regarding “CCGATTAACATCAGGAATCTACCTGATGTTAATCGGGTCTTGATTCGCTTGACGCTGCTG”, the binding signal worked out at 2.24 z-score. Sequence “CCGATTAACATCAAGGAATTTCCTGATGTTAATCGGGTCTTGATTCGCTTGACGCTGCTG” came in with a binding signal of 2.04 z-score. Consider “CCGATTAACATCAGGAAGTTACCTGATGTTAATCGGGTCTTGATTCGCTTGACGCTGCTG”, for which the binding signal turned out to be 2.36 z-score. In turn, “CCGATTAACATCAGGGATCGCCCTGATGTTAATCGGGTCTTGATTCGCTTGACGCTGCTG” showed a binding signal of 3.26 z-score. Take “CCGATTAACATCAGGATTTTACCTGATGTTAATCGGGTCTTGATTCGCTTGACGCTGCTG”: the binding signal is 3.21 z-score.

The target of the next test is T2, GST-Aq-NF-kB (Amphimedon queenslandica, UniProt A9Y5G7 2-389).
T2 sequence: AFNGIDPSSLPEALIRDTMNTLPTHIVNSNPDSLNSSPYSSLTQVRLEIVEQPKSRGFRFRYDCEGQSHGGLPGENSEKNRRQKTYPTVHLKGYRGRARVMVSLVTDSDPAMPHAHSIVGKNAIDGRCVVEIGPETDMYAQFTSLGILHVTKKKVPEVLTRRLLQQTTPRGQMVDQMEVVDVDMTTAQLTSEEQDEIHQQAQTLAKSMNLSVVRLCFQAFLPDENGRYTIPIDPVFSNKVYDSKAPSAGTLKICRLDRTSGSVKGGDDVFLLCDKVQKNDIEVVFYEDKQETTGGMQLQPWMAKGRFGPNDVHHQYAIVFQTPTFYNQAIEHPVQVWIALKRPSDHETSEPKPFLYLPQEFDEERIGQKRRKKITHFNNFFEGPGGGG
The test is described as above. As to conditions: dsDNA, one strand shown.
Sequence “CCGATTAACATCAGGAATATACCTGATGTTAATCGGGTCTTGATTCGCTTGACGCTGCTG” gave a binding signal of 1.69 z-score. On the same count and under the same terms, next, “CCGATTAACATCAAGGACTTTCCTGATGTTAATCGGGTCTTGATTCGCTTGACGCTGCTG”: 4.6 z-score; “CCGATTAACATCAGTGTCCCGTTTGATGTTAATCGGGTCTTGATTCGCTTGACGCTGCTG”: 1.32 z-score. Still for that read-out and setting: next, “CCGATTAACATCACATTGGGAAATGATGTTAATCGGGTCTTGATTCGCTTGACGCTGCTG”: 1.18 z-score; “CCGATTAACATCACATGTGGGAATGATGTTAATCGGGTCTTGATTCGCTTGACGCTGCTG”: 2.05 z-score.

Regarding “CCGATTAACATCAGGAGTATCCCTGATGTTAATCGGGTCTTGATTCGCTTGACGCTGCTG”, the binding signal was 3.53 z-score. The same measure, in the same setting: the result for “CCGATTAACATCAATTGGGAAATTGATGTTAATCGGGTCTTGATTCGCTTGACGCTGCTG” reads 1.63 z-score; that for “CCGATTAACATCAAAATATTCCGTGATGTTAATCGGGTCTTGATTCGCTTGACGCTGCTG”, 1.1 z-score. On the same count and under the same terms, the result for “CCGATTAACATCAGGGTTAGTTGTGATGTTAATCGGGTCTTGATTCGCTTGACGCTGCTG” reads 1.57 z-score.

Turning to “CCGATTAACATCAAGGAAAAACCTGATGTTAATCGGGTCTTGATTCGCTTGACGCTGCTG”, the binding signal stood at 3.09 z-score.

As to “CCGATTAACATCAGGAAAAGTCCTGATGTTAATCGGGTCTTGATTCGCTTGACGCTGCTG”, the binding signal stood at 3.07 z-score. The same measure, in the same setting: the result for “CCGATTAACATCACAAATGGGAATGATGTTAATCGGGTCTTGATTCGCTTGACGCTGCTG” reads 2.36 z-score; that for “CCGATTAACATCAGACATGGGAATGATGTTAATCGGGTCTTGATTCGCTTGACGCTGCTG”, 1.94 z-score; that for “CCGATTAACATCATTTCCCAAAATGATGTTAATCGGGTCTTGATTCGCTTGACGCTGCTG”, 1.26 z-score. Same read-out and setting: the result for “CCGATTAACATCAATTCCCAACATGATGTTAATCGGGTCTTGATTCGCTTGACGCTGCTG” reads 1.17 z-score. In the case of “CCGATTAACATCAAGGTATTTCCTGATGTTAATCGGGTCTTGATTCGCTTGACGCTGCTG”, the binding signal was 3.84 z-score. The same measure, in the same setting: next, “CCGATTAACATCAATTCCCATGATGATGTTAATCGGGTCTTGATTCGCTTGACGCTGCTG”: 1.67 z-score; “CCGATTAACATCAGGAATTTACCTGATGTTAATCGGGTCTTGATTCGCTTGACGCTGCTG”: 4.81 z-score. The same measure, in the same setting: the result for “CCGATTAACATCAGAAATGGGAATGATGTTAATCGGGTCTTGATTCGCTTGACGCTGCTG” reads 2.5 z-score; that for “CCGATTAACATCAGGGCAGTACCTGATGTTAATCGGGTCTTGATTCGCTTGACGCTGCTG”, 3.03 z-score.

“CCGATTAACATCAACGGAAATTCTGATGTTAATCGGGTCTTGATTCGCTTGACGCTGCTG” returned a binding signal of 1.24 z-score. Still for that read-out and setting: next, “CCGATTAACATCAGGAAAAAACCTGATGTTAATCGGGTCTTGATTCGCTTGACGCTGCTG”: 3.37 z-score; “CCGATTAACATCAGGTAATTTACTGATGTTAATCGGGTCTTGATTCGCTTGACGCTGCTG”: 2.13 z-score; “CCGATTAACATCAGGAATGTACCTGATGTTAATCGGGTCTTGATTCGCTTGACGCTGCTG”: 3.14 z-score. Still for that read-out and setting: next, “CCGATTAACATCAACCATGGGAATGATGTTAATCGGGTCTTGATTCGCTTGACGCTGCTG”: 1.99 z-score. Same read-out and setting: next, “CCGATTAACATCAAATTGGGAAATGATGTTAATCGGGTCTTGATTCGCTTGACGCTGCTG”: 1.16 z-score.

Sequence “CCGATTAACATCAACTTTGGGAATGATGTTAATCGGGTCTTGATTCGCTTGACGCTGCTG” came in with a binding signal of 1.56 z-score. The same measure, in the same setting: the result for “CCGATTAACATCAGGAAATTTCCTGATGTTAATCGGGTCTTGATTCGCTTGACGCTGCTG” reads 3.27 z-score. “CCGATTAACATCATTATGGGAAATGATGTTAATCGGGTCTTGATTCGCTTGACGCTGCTG” came in with a binding signal of 1.44 z-score. The sequence “CCGATTAACATCAAAAAATTCCGTGATGTTAATCGGGTCTTGATTCGCTTGACGCTGCTG” registered a binding signal of 2.61 z-score. Same read-out and setting: the result for “CCGATTAACATCACCCATGGGAATGATGTTAATCGGGTCTTGATTCGCTTGACGCTGCTG” reads 2.51 z-score. Same read-out and setting: the result for “CCGATTAACATCAGAAATTACCATGATGTTAATCGGGTCTTGATTCGCTTGACGCTGCTG” reads 1.16 z-score; that for “CCGATTAACATCATTGGGAAAAATGATGTTAATCGGGTCTTGATTCGCTTGACGCTGCTG”, 1.92 z-score; that for “CCGATTAACATCAGGAATCTACCTGATGTTAATCGGGTCTTGATTCGCTTGACGCTGCTG”, 3.42 z-score.

Turning to “CCGATTAACATCAAGGAATTTCCTGATGTTAATCGGGTCTTGATTCGCTTGACGCTGCTG”, the binding signal turned out to be 4.35 z-score. Same read-out and setting: the result for “CCGATTAACATCAGGAAGTTACCTGATGTTAATCGGGTCTTGATTCGCTTGACGCTGCTG” reads 2.57 z-score.

In turn, “CCGATTAACATCAGGGATCGCCCTGATGTTAATCGGGTCTTGATTCGCTTGACGCTGCTG” returned a binding signal of 4.24 z-score.

Sequence “CCGATTAACATCAGGATTTTACCTGATGTTAATCGGGTCTTGATTCGCTTGACGCTGCTG” showed a binding signal of 3.66 z-score.

“CCGATTAACATCAACTATCCCGCTGATGTTAATCGGGTCTTGATTCGCTTGACGCTGCTG”: the binding signal is 1.07 z-score. Still for that read-out and setting: the result for “CCGATTAACATCACTTTGGGAAATGATGTTAATCGGGTCTTGATTCGCTTGACGCTGCTG” reads 1.28 z-score.
